# In the library only some 14% were active in any assay of this set; here they are far more common.
# HSD17B inhib – qHTS Assay for Inhibitors of HSD17B4, hydroxysteroid (17-beta) dehydrogenase 4; Potency, µM (doses to about 57.1 µM), for inactives: at the highest dose activity change, negative = inhibition, hits mostly inhibitors; actives 7.6% (n = 75,000); 3-hydroxyacyl-CoA dehydrogenase type-2 (Homo sapiens), Q99714; recombinant HSD17B10, NADH fluorescence kinetic;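 note: the protocol describes HADH2 (HSD17B10) and not the HSD17B4 of the title; potency is the fitted concentration of half-maximal effect; % is set by controls: 0 for no effect and ±100 for the full control effect; nearly all actives have a fitted effect of over 70% in size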
#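 His-tagged E. coli-expressed HADH2 at 20 nM in 100 mM Tris-HCl pH 9.0 with 0.01 % Tween-20, preincubated 15 min with compound at room temperature. Reaction with 1 mM NAD+ and 90 uM beta-hydroxybutyryl coenzyme A; NADH fluorescence (360/450 nm) read kinetically over 4 min, last minus first point.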
# HADH2 inhib – qHTS Assay for Inhibitors of HADH2 (Hydroxyacyl-Coenzyme A Dehydrogenase, Type II); Potency, µM (highest dose often 57.1 µM), for inactives: at the top dose activity change, negative = inhibition, actives largely listed as inhibitors; actives 3.4% (n = 73,000); recombinant HADH2, NADH fluorescence, beta-hydroxybutyryl-CoA; note: potency is the fitted concentration of half-maximal effect; % is set by controls: 0 for no effect and ±100 for the full control effect; nearly all actives have a fitted effect of over 60% in size
# Target sequence (Q99714 whole entry, looked up, one chain of several): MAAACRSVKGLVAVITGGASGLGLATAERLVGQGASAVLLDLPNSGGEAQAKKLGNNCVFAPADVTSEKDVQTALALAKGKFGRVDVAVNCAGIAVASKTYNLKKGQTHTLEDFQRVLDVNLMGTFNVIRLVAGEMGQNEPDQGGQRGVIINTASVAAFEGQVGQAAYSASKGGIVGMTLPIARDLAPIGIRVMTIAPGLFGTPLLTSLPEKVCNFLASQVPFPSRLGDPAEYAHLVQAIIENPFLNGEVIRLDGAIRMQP
#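 Read-out: 360 nm excitation, 450 nm emission, kinetic over 4 min. Conditions: His-tagged human HADH2 20 nM, pH 9.0 Tris with Tween-20, 1 mM NAD+, 90 uM beta-hydroxybutyryl-CoA.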
# CRE Fsk mod – Cell signaling CRE-BLA (Fsk stim); CHO CRE-bla reporter (cAMP response element driving beta-lactamase), forskolin EC10, beta-lactamase ratio; Potency, µM (doses to about 38.2 µM), without a hit: top-dose activity change, negative = inhibition, usual class: activators; actives 2.5% (n = 71,000); AID 662, 2007; active = well fitted activation curve with a large enough effect in the signal ratio, with a control signal flat, not every such curve was filed as active; inconclusive = small, poorly fitted or top-dose-only effect, or effect the other way, or a change in a side signal; the % refers to the signal ratio; note: potency is the fitted concentration of half-maximal effect; % of control where 0% means no effect
#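 Modulation of forskolin signalling: compounds in titration series added with EC10 NKH 477 to CHO cells carrying a CRE-driven beta-lactamase reporter, 3 h, 37C. CCF4 FRET ratio (460/530 nm, ex 405 nm) gives %activity and AC50.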
# AID923 – qHTS Assay for Allosteric/Competitive Inhibitors of Caspase-1: Spectroscopic Profiling in AFC Spectral Region; compound fluorescence, AFC spectral region (405/520 nm); Potency, µM (highest dose often 57.5 µM), without a hit: top-dose fluorescence increase, hits mostly activators; actives 1.1% (n = 75,000); note: potency is the fitted concentration of half-maximal effect; 0% is about no effect
#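 Baseline compound fluorescence (AFC region, 405 nm ex/520 nm em) taken from the intercept of kinetic reads with 50 nM caspase-1 and 5 uM Ac-WEHD-AFC; normalized to an on-plate AFC standard curve; compounds titrated up to 57 uM.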
# 4-MU autofl – qHTS Assay for Spectroscopic Profiling in 4-MU Spectral Region; actives 11% (n = 59,000); AID 589, 2007; compound autofluorescence, 340/450 nm, 4-MU equivalents; hits give high values; max dye-equivalent concentration, M; in the data active = max dye-equivalent concentration above about 10 nM; inconclusive = mostly about 1.1 nM to 9.6 nM
#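 Compounds in 100 mM Tris, pH 8.0, incubated 15 min at room temperature, then fluorescence read at 340 nm excitation/450 nm emission. Signal converted to 4-MU dye-equivalent concentration using an on-plate six-point 4-MU standard curve.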
# A350 fluor – qHTS Assay for Spectroscopic Profiling in A350 Spectral Region; max dye-equivalent concentration, M; Compound autofluorescence, 340/450 nm, Alexa 350 dye-equivalents; hits give high values; actives 11% (n = 59,000); AID 590, 2007; in the data active = max dye-equivalent concentration above about 10 nM; inconclusive = mostly about 1.1 nM to 9.6 nM
# CHO via 24h – Cell Viability - CRE-beta lactamase CHO cell - 24 hr assay; 120 tested, under 10 active; activity, negative = viability loss, % at 46.1 µM; CRE-bla CHO viability, ATP luminescence, 24 h; shares compounds with CRE Fsk mod
# CHO via 40h – Cell Viability - CRE-beta lactamase CHO cell - 40 hr assay; shares compounds with CRE Fsk mod; CRE-bla CHO viability, ATP luminescence, 40 h; Potency, µM, inactives show max response, actives largely listed as inhibitors; 120 tested, under 10 active
# CRE-luc potent – Confirmation Concentration-Response Assay for Cell signaling CRE-BLA (Fsk stim) - HEK293 CREB Luciferase. Potency, µM (series often up to 38.3 µM), without a hit: at the highest dose activity, positive = activation, most hits filed as activators. AID 907, 2007. shares compounds with CRE Fsk mod. actives 80% (n = 120). HEK293 CRE-luc2P, NKH477 EC10 potentiation, luminescence, 4 h
# * hit, by the source's call; i = inactive; ? = inconclusive; / = no result given; [ ] = remark or other dose. Unless noted, calls come from the whole dose curve; as a rule, active = well fitted curve in the direction sought with a large enough effect; inconclusive = small, poorly fitted or top-dose-only effect, or another doubt; inactive = no such curve, though single readings can be large; an effect the other way counts as inactive or inconclusive.
SMILES,HSD17B inhib,HADH2 inhib,CRE Fsk mod,AID923,4-MU autofl,A350 fluor,CHO via 24h,CHO via 40h,CRE-luc potent
CC(C)C[C@@H](CC(=O)N[C@@H](CCC(=O)O)CC(=O)O)NC(=O)[C@@H]1CCCC[C@H]1NC(=O)C[C@H](CCCN)NC(=O)C[C@H](Cc1ccccc1)NC(=O)[C@@H]1CCCC[C@H]1N,/,13%,-15%,/,/,/,/,/,/
Cc1noc(C)c1-c1ccc2ncnc(Nc3ccc(F)cc3)c2c1,1%,3%,14%,3%,i,i,/,/,/
CC1CCN(CCCNC(=O)Cc2c(C(=O)O)n(C)c3ccccc23)CC1,0%,3%,-3%,1%,i,i,/,/,/
Nc1nc(CSc2n[nH]c(-c3ccccc3)n2)nc(Nc2ccccc2)n1,-14%,-5%,2µM*,-2%,i,?,-10,?,5µM*
COc1cccc2c(C)nc(Nc3nc(CSc4nnc(C)s4)cc(=O)[nH]3)nc12,2%,1%,?,-1%,?,?,?,-90%,6.3µM*
CCOC(=O)CNC(=O)c1cn(C)c(=O)c2cc(OC)c(OC)cc12,-8%,1%,?,0%,i,i,/,/,/
CC(=O)c1cc2c(cc1NC(=O)c1cnc(C)cn1)OCO2,1%,-5%,5%,1%,?,?,/,/,/
COC(=O)[C@@]1(Cc2ccc(OC)cc2)[C@H]2c3cc(C(=O)N(C)C)n(Cc4ccsc4Br)c3C[C@H]2CN1C(=O)c1ccccc1,6%,0%,?,3%,/,/,/,/,/
C=CCN1C(=O)c2oc3ccccc3c(=O)c2C1c1ccc(O)c(OC)c1 (centres undefined),/,/,/,/,/,/,6,-6%,13µM*
Cn1nc(-c2ccc(N3CCCCC3)c(NC(=O)c3ccco3)c2)c2ccccc2c1=O,2%,?,1.6µM*,-2%,i,i,-39,?,0.63µM*
CCCN(C#N)c1nc(NCC)nc(NC(C)C)n1,5%,5%,10µM*,-1%,i,i,-8,-16%,1.4µM*
CCSc1ccccc1C(=O)Nc1cccc(OC)c1,3%,6%,-1%,-1%,i,i,/,/,/
N#CCc1nc2c3c4c(sc3ncn2n1)CCCC4,/,/,/,/,i,i,-4,-16%,5µM*
COc1ccc2[nH]cc(CCNc3ncncc3-c3c(C)noc3C)c2c1,6%,13%,11%,3%,i,i,/,/,/
CC(=O)N1CCN(c2ccc(Nc3nc(C)nc4c3oc3ccccc34)cc2)CC1,?,-7%,1µM*,-1%,i,i,-10,?,?
Cc1c(OCC(=O)OC(C)C)ccc2c3c(c(=O)oc12)CCC3,/,18%,-26%,-1%,?,?,/,/,/
